# Assay outcomes from PubChem BioAssay.
# HT1080-NT tox – qHTS for induction of synthetic lethality in tumor cells producing 2HG: qHTS for the HT-1080-NT fibrosarcoma cell line; HT-1080-NT fibrosarcoma viability, CellTiter-Glo ATP luminescence, 48 h; Potency, µM (series often up to 46.1 µM), for inactives: at the highest dose activity, negative = less viability, most hits filed as cytotoxic; actives 1.6% (n = 360,000);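 further: NT is the 2HG producing partner of a matched IDH1 knockdown line; potency means the concentration at half of the fitted maximal effect; 0% = DMSO-treated cells and -100% = media-only wells without cells; nearly all actives have a fitted effect of over 55% in size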
#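 Fibrosarcoma NT cells, 750 per well in 5% FBS RPMI, were exposed to compound for 48 hours. Viability: CellTiter-Glo luminescence.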
# DT40 TDP1 no CPT – qHTS for Inhibitors of human tyrosyl-DNA phosphodiesterase 1 (TDP1): qHTS in cells in absence of CPT; DT40 Tdp1-/- hTDP1 cells, no CPT, ATP luminescence, 48 h; actives 15% (n = 420,000); AID 686978, 2013; Potency, µM (top dose mostly 46.2 µM), inactives show at the top dose activity change, negative = growth inhibition, usual class: inhibitors; further: potency means the concentration at half of the fitted maximal effect; nearly all actives have a fitted effect of over 55% in size
#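 Growth kinetics read by CellTiter-Glo luminescence after ≥48 hr at 37 °C. Cells: DT40 Tdp1-/- stably carrying human TDP1, 400 per well, compound exposure in the absence of CPT (DMSO vehicle).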
# IL-1B inflam inh – qHTS for Inhibitors of Inflammasome Signaling: IL-1-beta AlphaLISA Primary Screen; THP-1 LPS/ATP IL-1B secretion, AlphaLISA, 16 h; active compounds read low; activity change, % at 57.5 µM; actives 4.7% (n = 360,000); AID 743279, 2014; in the data active means activity change below about -50%; inconclusive means mostly about -30% to -49%
#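 THP-1 cells pretreated 1 hr with compounds (up to 57.5 uM final), then stimulated with LPS (250 ng/mL final) plus ATP (1.25 mM final); secreted IL-1B measured by AlphaLISA after 16 hr, decreased signal indicating inhibition.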
# ALOX12 inh – Primary qHTS assay for inhibitors of human arachidonate 12S-lipoxygenase (ALOX12): Round 2; purified 12hLO, xylenol orange hydroperoxide absorbance; Potency, µM (highest dose often 108 µM), inactives show at the top dose activity change, negative = inhibition, actives largely listed as inhibitors; actives 1.1% (n = 580,000); AID 1671190, 2021; further: potency means the concentration at half of the fitted maximal effect
# Target sequence (P18054 whole entry, looked up): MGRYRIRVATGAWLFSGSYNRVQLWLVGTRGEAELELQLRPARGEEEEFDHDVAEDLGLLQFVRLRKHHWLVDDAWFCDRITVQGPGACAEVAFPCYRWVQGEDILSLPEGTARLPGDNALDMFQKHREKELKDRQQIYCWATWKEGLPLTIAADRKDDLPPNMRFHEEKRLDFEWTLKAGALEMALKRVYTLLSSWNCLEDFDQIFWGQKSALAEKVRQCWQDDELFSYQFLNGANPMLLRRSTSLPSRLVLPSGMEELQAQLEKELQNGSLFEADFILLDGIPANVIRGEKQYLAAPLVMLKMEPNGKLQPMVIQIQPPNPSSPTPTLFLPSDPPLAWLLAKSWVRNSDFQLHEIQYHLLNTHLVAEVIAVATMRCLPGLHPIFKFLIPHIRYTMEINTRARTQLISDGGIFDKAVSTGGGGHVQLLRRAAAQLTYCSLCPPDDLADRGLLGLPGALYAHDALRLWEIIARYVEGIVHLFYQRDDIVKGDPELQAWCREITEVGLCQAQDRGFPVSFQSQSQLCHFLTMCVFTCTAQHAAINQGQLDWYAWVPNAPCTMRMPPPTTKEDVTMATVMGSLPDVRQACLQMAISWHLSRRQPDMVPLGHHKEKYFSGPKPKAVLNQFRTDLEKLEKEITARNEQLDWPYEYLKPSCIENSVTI
#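 Purified human 12hLO (150 nM final) in 25 mM Hepes, 0.01% Triton X-100, pH 7.0 was preincubated 15 min at room temperature with compound. Then 40 uM arachidonic acid was added, 30 min. Hydroperoxide was read by Fe-XO absorbance ratio 573/405 nm.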
# DT40 TDP1 CPT – qHTS for Inhibitors of human tyrosyl-DNA phosphodiesterase 1 (TDP1): qHTS in cells in presence of CPT. chicken DT40 Tdp1-/-;hTDP1 cells + 20 nM CPT, ATP luminescence, 48 h. Potency, µM (doses to about 46.2 µM), without a hit: top-dose activity change, negative = growth inhibition, usual class: inhibitors. actives 12% (n = 420,000). AID 686979, 2013; further: potency means the concentration at half of the fitted maximal effect; nearly all actives have a fitted effect of over 55% in size
#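 Cell growth measured by CellTiter-Glo luminescence after a minimum 48 h, 37 C compound exposure with 20 nM CPT in Tdp1-knockout DT40 cells stably expressing hTDP1, seeded 400/well; qHTS titration format.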
# HT1080 IDH1KD tx – qHTS for induction of synthetic lethality in tumor cells producing 2HG: qHTS for the HT-1080-IDH1KD cell line | HT-1080 IDH1 knockdown viability, ATP luminescence, 48 h | actives 2% (n = 360,000) | Potency, µM (doses to about 46.1 µM), without a hit: top-dose activity, negative = toxicity, most hits filed as cytotoxic | AID 686971, 2013;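 further: potency means the concentration at half of the fitted maximal effect; 0% = DMSO wells and -100% = cell-free medium wells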
#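 In this qHTS, HT-1080 cells depleted of IDH1 are exposed for 48 h at 37 °C to compound titrations. Toxicity is scored from CellTiter-Glo luminescence, with DMSO as full viability and medium alone as none.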
# The depositor's hits bear a star; u = inconclusive; x = no result given. This excerpt belongs to a sample that is enriched for hits. Unless noted, the call rests on the fitted dose curve; in most records, active means well fitted curve in the direction sought with a large enough effect; inconclusive means small, poorly fitted or top-dose-only effect, or another doubt; inactive means no such curve, though single readings can be large; an effect the other way counts as inactive or inconclusive. Unless noted, on the % scale 0 is the no-effect control and ±100 the full control effect.
SMILES,HT1080-NT tox,DT40 TDP1 no CPT,IL-1B inflam inh,ALOX12 inh,DT40 TDP1 CPT,HT1080 IDH1KD tx
CN(CCCC(=O)OC(C)(C)C)C(=O)/C=C/c1ccc(Cl)cc1,x,x,x,-27%,x,x
Nc1cccnc1Sc1cccc(Cl)c1,0%,-16%,7,u,-20%,0%
Cc1ccc(NC(=O)CN(C)C(=O)c2ccccc2Cc2ccccc2)cc1,-1%,u,-58*,-2%,u,-21%
O=C(C1CCCN(S(=O)(=O)c2ccc(Br)s2)C1)N1CCN(c2cccc(Cl)c2)CC1 (centres undefined),x,21µM*,x,u,16µM*,x
Cc1ccc(CNC(=O)CSc2c(C(C)C)cnc3c2c(=O)n(C)c(=O)n3C)cc1,x,26µM*,x,u,15µM*,x
Cc1nn(Cc2ccc(F)cc2)c2sc(C(=O)Nc3ccc(N4CCOCC4)cc3N3CCOCC3)cc12,-2%,7.3µM*,-26,0%,8.2µM*,u
CCNS(=O)(=O)c1ccc(S(=O)(=O)N(Cc2ccccn2)C2CCCCC2)cc1,2%,-26%,-10,-3%,-29%,-3%
Cc1ccc([C@H]2C[C@H](O)[C@@H](n3cc(-c4ccc(F)cc4)nn3)CN2C(=O)c2cccs2)cc1,u,18µM*,-11,u,u,-23%
COc1ccc(CCNC(=O)c2cc(-c3ccc(C)c(C)c3O)n[nH]2)cc1OC,-27%,16µM*,u,-8%,21µM*,u
CC(=O)N(Cc1nc(-c2ccc(C)cc2)no1)C1CCCCC1,x,x,x,15%,x,x
CN(Cc1ccc(Cl)c(Cl)c1)C(=O)c1ccccc1SCC(=O)N1CCCC1,-25%,21µM*,-72*,-5%,u,-13%
Cc1cccc(C(=O)N2CCC3(CC2)N=C(c2ccc(Cl)cc2)NO3)c1,x,x,x,0%,x,x
COc1ccc(OC)c(NC(=O)Cn2c(=O)n(Cc3nc(C)no3)c(=O)c3ccccc32)c1,x,3%,x,5%,-4%,x
O=C(O)/C=C/C(=O)Nc1ccc(OC(F)(F)Cl)cc1,15%,-19%,-5,-14%,24%,8%
CCC(C)C(NC(=O)c1ccccc1NC(=O)c1ccc(OC)cc1)C(=O)NCc1ccco1 (centres undefined),-30%,-52%,0,2%,-20%,u
CCCc1ccc(S(=O)(=O)N2CCN(C(=O)NCC3CN(CC(C)C)CCO3)CC2)cc1 (centres undefined),x,x,x,-3%,x,x
O=c1[nH]cnc2c1ccn2C1OC(CO)C(O)C1O (centres undefined),x,0.15µM*,-13,-8%,0.16µM*,x
Nc1[nH]c(C(=O)c2ccc(Br)cc2)c(-c2ccc(Br)cc2)c1C(=O)NCCc1c[nH]c2ccccc12,u,18µM*,10,-49%,u,u
CC(C)NC(=O)C(=O)Nc1cccc(C(=O)c2nccn2C)c1,x,x,x,22%,x,x
COc1ccc(N2CCN(C(=O)C(CC(C)C)NS(=O)(=O)c3ccc4nc(C)sc4c3)CC2)cc1 (centres undefined),x,-82%,x,-23%,12µM*,x
